Each structure is given as a SMILES string. Inconclusive results are not listed. Values without a mark were called inactive. Calls of active or inactive are those of the source. The call rests on the fitted dose curve; in most records, active means well fitted curve in the direction sought with a large enough effect; inconclusive means small, poorly fitted or top-dose-only effect, or another doubt; inactive means no such curve, though single readings can be large or run the other way.
On the % scale 0 is the no-effect control and ±100 the full control effect; potency means the concentration at half of the fitted maximal effect.

The nature of this experiment: qHTS Assay for Identifying Gametocytocidal Compounds (AID 743244).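 On max response: actives lower the fluorescent signal which means gametocytes are killed.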 The settings on record: P. falciparum 3D7 stage III-V gametocytes, alamarBlue, 72 h; max response: hits give low values. An outline of the steps: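 Stage III–V gametocytes of P. falciparum 3D7 were seeded at 20,000 cells/well onto pre-dispensed compounds. After 72 h, 37 °C, 5% CO2, alamarBlue was added for another 24 h.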
`CNCC(=O)N[C@@H](CCCN=C(N)N)C(=O)N[C@H](C(=O)N[C@@H](Cc1ccc(O)cc1)C(=O)N[C@H](C(=O)N[C@@H](Cc1cnc[nH]1)C(=O)N1CCC[C@H]1C(=O)N[C@@H](C)C(=O)O)C(C)C)C(C)C`: the max response was 5.17%.
As to `COc1cc(C)c(/C=C/C(C)=C/C=C/C(C)=C/C(=O)O)c(C)c1C`, the max response is 1.95%.
On the same count and under the same terms, the result for `CCCCCCCCCCCCCCCCCCOCC(COP(=O)([O-])OCC[N+](C)(C)C)OC` (configuration not stated) reads 3.69%.
Take `O=[n+]1ccn([O-])c2ccccc21`: the max response was -5.38%.
Still for that read-out and setting: the result for `C[C@@H]1O[C@@H]1P(=O)(O)O` reads -12.6%; that for `O=[N+]([O-])O[C@@H]1CO[C@H]2[C@@H]1OC[C@@H]2O`, 5.11%.
The same measure, in the same setting: the result for `FC(F)(F)C(F)(F)C(F)(F)C(F)(F)C(F)(F)F` reads -2.45%; that for `CC(=O)N=c1sc(S(N)(=O)=O)nn1C`, 3.69%; that for `C=C1C(CCl)(CCl)C2(Cl)C(Cl)C(Cl)C1(Cl)C2(Cl)Cl` (configuration not stated), -0.376%.
Still for that read-out and setting: the result for `CC(C)CN(C[C@@H](OP(=O)(O)O)[C@H](Cc1ccccc1)NC(=O)O[C@H]1CCOC1)S(=O)(=O)c1ccc(N)cc1` reads -7.76%.
As for `CCC(Cc1c(I)cc(I)c(O)c1I)C(=O)O` (configuration not stated), the max response was 11.2%.
Regarding `CC(=O)Nc1ccc(OC(=O)c2ccccc2O)cc1`, the max response was -4.48%.
Turning to `CCN1\C(=C/C=C/C=C/c2sc3ccccc3[n+]2CC)Sc2ccccc21`, the Potency was 11.2 µM (active).
For `FCOC(C(F)(F)F)C(F)(F)F`, the max response was -7.47%.
Same read-out and setting: the result for `COc1ccc(C[C@H](C)NC[C@@H](O)c2ccc(O)c(NC=O)c2)cc1` reads -5.27%; that for `CCN(CC)C(=O)c1cccnc1`, -8.37%.
For `O=C(O)CCC/C=C\C[C@@H]1[C@@H](/C=C/[C@@H](O)COc2cccc(Cl)c2)[C@H](O)C[C@@H]1O`, the max response is -3.1%.
`CS(=O)(=O)c1ccc([C@@H](O)[C@@H](COC(=O)CN)NC(=O)C(Cl)Cl)cc1`: the max response is 0.65%.
On the same count and under the same terms, the figure for `CC(C)CCCC(C)NC(C)C` (configuration not stated) is 15.9%; for `O=C(O)CCC(=O)c1ccc(-c2ccccc2)cc1` it is 1.84%; for `CC(C)C[C@@H](NC(=O)[C@@H](O)[C@H](N)Cc1ccccc1)C(=O)O` it is 1.84%.
Same read-out and setting: the figure for `CCN(CC)CCOc1ccccc1OC` is -0.561%; for `NS(=O)(=O)c1cc2c(cc1Cl)NC(Cc1ccccc1)NS2(=O)=O` (configuration not stated) it is 18.5%.
Same read-out and setting: the figure for `COC(=O)CC[C@H](N)C(=O)O` is -4.69%; for `N[C@H](CC(=O)O)C(=O)O` it is 2.16%; for `CCC(C(=O)NC(N)=O)c1ccccc1` (configuration not stated) it is 7.61%.
In the case of `C#C[C@]1(O)CC[C@H]2[C@@H]3CCC4=C(CCC(=O)C4)[C@H]3CC[C@@]21C`, the max response is 12.4%.

Values taken from PubChem BioAssay (NCATS).
